The list is not random: actives were taken first. Their share in the collection is about 19%.
HT1080-NT tox: kills 2HG-producing HT-1080-NT fibrosarcoma cells; HT-1080-NT fibrosarcoma viability, CellTiter-Glo ATP luminescence, 48 h; Potency, µM (titrated, usually from 46.1 µM), for the others: at the top dose activity, negative = less viability, most hits filed as cytotoxic; AID 686970; hit rate 1.6% among 360,000;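 note: NT is the 2HG producing partner of a matched IDH1 knockdown line; 0% = DMSO-treated cells and -100% = media-only wells without cells; nearly all actives have a fitted effect of over 55% in size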
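Toxicity toward the 2HG-producing NT line was scored as %Activity, normalised to DMSO and no-cell wells, from CellTiter-Glo luminescence after 48 hours' treatment.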
HT1080 IDH1KD tx: kills HT-1080 cells with IDH1 knockdown; Potency, µM (doses to about 46.1 µM), for inactives: top-dose activity, negative = toxicity, usual class: cytotoxic; AID 686971; hit rate 2% among 360,000; HT-1080 IDH1 knockdown viability, ATP luminescence, 48 h;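 note: 0% = DMSO wells and -100% = cell-free medium wells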
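HT-1080-IDH1KD cells (IDH1 knocked down), 750/well in RPMI with 5% FBS, treated with compound 48 h at 37 degrees C. Viability by CellTiter-Glo luminescence, normalised to DMSO and no-cell wells; concentration-response curves classed.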
TDP1 cell CPT: growth inhibition of DT40 Tdp1-/-;hTDP1 cells with camptothecin (screen for TDP1 inhibitors). chicken DT40 Tdp1-/-;hTDP1 cells + 20 nM CPT, ATP luminescence, 48 h. Potency, µM (top dose mostly 46.2 µM), for inactives: at the highest dose activity change, negative = growth inhibition, actives largely listed as inhibitors. hit rate 12% among 420,000. AID 686979; note: nearly all actives have a fitted effect of over 55% in size
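Cell growth measured by CellTiter-Glo luminescence after a minimum 48 h, 37 C compound exposure with 20 nM CPT in Tdp1-knockout DT40 cells stably expressing hTDP1, seeded 400/well; qHTS titration format.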
KB-3-1 cytotox: KB-3-1 parental cell cytotoxicity; KB-3-1 viability, CellTiter-Glo ATP luminescence, 72 h; Potency, µM (top dose mostly 46.1 µM), hits mostly cytotoxic; hit rate 1.4% among 400,000; note: nearly all actives have a fitted effect of over 60% in size
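Cells are dispensed, compounds pinned in, plates held at 37 °C for 72 h, then CellTiter-Glo is added and luminescence read after 10 minutes. Cell line: parental KB-3-1 in phenol-red-free DMEM, 10% FBS.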
TDP1 cell noCPT: qHTS for Inhibitors of human tyrosyl-DNA phosphodiesterase 1 (TDP1): qHTS in cells in absence of CPT; DT40 Tdp1-/- hTDP1 cells, no CPT, ATP luminescence, 48 h; hit rate 15% among 420,000; Potency, µM (highest dose often 46.2 µM), inactives show top-dose activity change, negative = growth inhibition, hits mostly inhibitors; AID 686978, 2013; note: nearly all actives have a fitted effect of over 55% in size
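Seeded 400 DT40-hTDP1 cells/well (vehicle DMSO, no 20 nM CPT); pinned compounds; ≥48 hr at 37 °C; CellTiter-Glo luminescence as viability measure.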
KB-V1 MDR tox: kills drug-selected multidrug resistant KB-V1 cells; Potency, µM (doses to about 46.1 µM), hits mostly cytotoxic; KB-V1 MDR cells viability, CellTiter-Glo, 72 h; hit rate 3.4% among 400,000; AID 1347076; note: nearly all actives have a fitted effect of over 60% in size
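Cells of the MDR subline KB-V1 are plated, dosed with compound at multiple concentrations, and incubated 72 h at 37 degrees C; CellTiter-Glo is then added and luminescence read after 10 min.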
* = called active by the depositor; i = inactive; ? = inconclusive; / = not tested or not shown. Calls come from the whole dose curve; as a rule, active = well fitted curve in the direction sought with a large enough effect; inconclusive = small, poorly fitted or top-dose-only effect, or another doubt; inactive = no such curve, though single readings can be large; an effect the other way counts as inactive or inconclusive. Unless noted, % is set by controls: 0 for no effect and ±100 for the full control effect; potency is the fitted concentration of half-maximal effect.

SMILES	HT1080-NT tox	HT1080 IDH1KD tx	TDP1 cell CPT	KB-3-1 cytotox	TDP1 cell noCPT	KB-V1 MDR tox
O=C(CCCn1c(=O)c2ccccc2n(Cc2cccc(Cl)c2)c1=O)NCCc1ccc(Cl)cc1	/	/	?	/	18µM*	/
N#Cc1ccccc1CSc1ccc(-c2nc3ccccc3[nH]2)cn1	20%	0%	?	i	?	?
CCC(C)(C)c1ccc(OCCCC[n+]2cccc(C)c2C)c(C(C)(C)CC)c1	15µM*	21µM*	0.52µM*	?	0.41µM*	i
CC1CCC(NC(=O)c2ccc3c(c2)N(Cc2ccccc2F)C(=O)c2ccccc2S3)CC1 (stereo not given)	/	/	?	i	?	i
CN(CC(=O)Nc1ccccc1C(F)(F)F)C(=O)COc1ccccc1Cc1ccccc1	7%	-12%	?	i	16µM*	8.2µM*
COCCOC(=O)C1=C(C)N=C2SCCC(=O)N2C1/C=C/c1ccccc1 (stereo not given)	-2%	13%	18µM*	i	18µM*	i
COc1cc(Cc2nc3ccccc3n2C(C)c2nc3ccccc3[nH]2)cc(OC)c1 (stereo not given)	3%	-2%	18µM*	i	?	?
O=C(O)c1ccc(N=Nc2c(O)[nH]c3ccccc23)cc1	6%	?	?	?	?	?
COc1ccc(C2=C(C)C(=O)N(Cc3ccc(C(=O)NCc4ccccc4C)cc3)S2(=O)=O)cc1	/	/	?	i	?	i
Cc1ccccc1OCCC(=O)N(CC(=O)Nc1ccccc1C(F)(F)F)Cc1ccco1	10%	5%	-23%	i	-17%	i
COc1ccc(/C=C2\Oc3cc(OC(=O)N4CCOCC4)ccc3C2=O)cc1	6%	5%	18µM*	i	13µM*	i
O=C(NCC(c1cccnc1)N1CCN(c2ccccc2F)CC1)c1ccccc1 (stereo not given)	-3%	3%	?	i	?	i
O=C(CC(Sc1ccc(Br)cc1)C(=O)O)c1ccc(F)cc1 (stereo not given)	-24%	-12%	9.2µM*	i	4.6µM*	i
CC1(C)OB(c2cnc(C#N)nc2)OC1(C)C	0%	-1%	3%	/	-11%	/
CCCCCn1c(=O)[nH]c2cc(C(=O)N3CCN(c4ccc(C(C)=O)cc4)CC3)ccc2c1=O	-17%	-28%	15µM*	i	15µM*	i
Cc1cc2nc(/C=C/c3nc4cc(C)c(C)cc4[nH]3)[nH]c2cc1C	-4%	-9%	1%	i	-21%	i
Cc1c(C(=O)NCc2ccc3c(c2)OCCO3)sc(=O)n1Cc1ccccc1C(F)(F)F	-21%	-16%	?	i	?	?
O=C(COc1cccnc1[N+](=O)[O-])NCc1ccccc1	1%	-1%	1%	i	23%	i
O=C(Nc1ccc(N2CCOCC2)c2nonc12)C1CCCC1	5%	1%	18µM*	i	26µM*	?
Cc1ccccc1-c1nc(CS(=O)(=O)CC(=O)NCc2cccc(Cl)c2)c(C)o1	/	/	16µM*	i	?	i
COc1ccc(CN2CCCC(C(=O)c3ccc4c(c3)OCO4)C2)c(F)c1 (stereo not given)	-9%	-5%	-30%	i	?	i

Screens from PubChem BioAssay.
